Measurements taken from PubChem BioAssay AID2314 (National Center for Advancing Translational Sciences (NCATS), 2010).
Out of some 300,000 compounds screened, about 37,000 (12%) were called active. Only a selection was taken, and actives are over-represented in it overall. Values without a mark were called inactive. Cut-off read from the data, not from the text of the source: active = max response mostly above about 13% (no sharp cut-off); inactive = mostly below about 14%.

experiment: Cycloheximide Counterscreen for Small Molecule Inhibitors of Shiga Toxin; settings: cell reporter, cycloheximide protein synthesis inhibition counterscreen; stronger effect = higher value; note: read at 38.3 µM for the half of the compounds with a filed dose; 0% is about no effect

SMILES | max response
CC1(C(=O)NNC(=S)NCC2CCCO2)CC1(Cl)Cl (centres undefined) | -4.02%
Cc1cccc(NC(=S)NCCc2ccc(Cl)cc2)c1C | 17.3% (active)
COc1cccc(C(=O)N/N=C(\C)c2cccc(NC(=O)c3ccc(F)cc3)c2)c1OC | 27.3% (active)
N=C1/C(=C/c2cccn2-c2cccc([N+](=O)[O-])c2)C(=O)N=C2SC=CN12 | -2.19%
CCCOc1ccc(Cc2c(O)nc(N)[nH]c2=O)cc1C | -2.37%
CCOC(=O)CN(C(=O)COc1nc(C)cc(C)c1C#N)c1ccc(Cl)cc1 | 1.33%
CC(C)Cc1ccc(C(C)C(=N)N)cc1 (centres undefined) | -2.08%
CCOC(CNC(=O)C1CCN(S(=O)(=O)c2ccc3nc4c(c(C(=O)O)c3c2)CC(C)CC4)CC1)OCC (centres undefined) | -3.45%
Cc1cc(Cl)ccc1OCCCC(=O)Nc1cccc(-n2cnnn2)c1 | 1.51%
Cc1ccc(S(=O)(=O)N2CCN(CC(=O)N/N=C/c3ccc(Br)s3)CC2)cc1 | -1.09%
CSc1nc(-c2ccco2)nn1C(=O)c1ccccc1Cl | 1.46%
Cc1cc(S(=O)(=O)NC2CCCC2)ccc1-n1cnnn1 | -1.68%
O=C(NNC(=O)c1cc2c(s1)CCCC2)c1ccccc1 | 60.8% (active)
NS(=O)(=O)c1ccc(CCNC(=O)Nc2ccc(Cl)cc2)cc1 | 11%
CCOc1ccc(N2C(=O)/C(=C/c3ccc(C)o3)N(C)C2=S)cc1 | -2.62%
Cc1cccc(NC(=O)CSc2nnc(-c3ccco3)o2)c1 | 5.5%
Cc1ccn(-c2cccc(-n3ccc(C)n3)n2)n1 | 91.1% (active)

SMILES | max response
COc1ccc(Cc2cc(-c3ccc(F)cc3)n[nH]c2=O)cc1 | 16.2% (active)
COc1ccc(-c2noc(COc3ccc(Cl)c(C)c3)n2)cc1 | 8.61%
C=CCN(CC=C)S(=O)(=O)c1ccc(C(=O)Nc2sc3c(c2C(N)=O)CCCCC3)cc1 | 3.07%
CCOC(=O)c1sc(NC(=O)CSc2n[nH]c(CC)n2)nc1C | 0.587%
O=C(O)C1CC=CCC1C(=O)NCCc1ccccc1 (centres undefined) | -2.55%
CC(=O)N1c2ccc(S(=O)(=O)N3CCCC(C(=O)Nc4cccc(Cl)c4)C3)cc2CC1C (centres undefined) | -3.38%
COc1ccc2ccccc2c1CNCc1ccccn1 | 20.7% (active)
CC(=O)N1CCN(CC(=O)Nc2ccc(SC(F)F)cc2)CC1 | -7.31%
CCCn1c(=O)c(C(=O)Nc2cc(C)ccn2)c(O)c2ccccc21 | 9.34% (active)
CSC(=S)N/N=C/c1c[nH]c2ccccc12 | 19.8% (active)
CCC(=O)NCCc1nc2ccccc2n1CC | -2.66%
CCOc1ccccc1-c1nc(CN2CCC(C(=O)N3CCOCC3)CC2)c(C)o1 | 5.66%
COc1cc2c(cc1OC)CN(CC(=O)Nc1ccc(F)cc1)CC2 | -3.51%
Cc1ccc(C)c(CSc2nc(-c3ccco3)nc3c2c(=O)n(C)c(=O)n3C)c1 | -2.42%
O=C(/C=C/c1cccc([N+](=O)[O-])c1)N1CCN(Cc2ccccc2)CC1 | 21.5%
C/C(N)=C(/C#N)C(=O)COC(=O)c1cc(-c2ccc(C)cc2)nc2ccccc12 | 32.1% (active)
COc1ccccc1-c1cc(C(=O)N2CCCCC2)no1 | 59.2% (active)
